In PubChem BioAssay (NCATS) one finds efficacy, outcome and parasite growth remaining, % of DMSO control (lower = more inhibition) data, which are given here for 51 molecules.

For part of these data: Entries with a potency or affinity are not part of this list. Calls of active or inactive are those of the source. Unless noted, how the calls were made is not given here.

For assay [1] the following is noted: Ebola virus entry assay, green fluorescence channel.
The conditions of assay [2]: Ebola virus entry assay, blue channel fluorescence.
For assay [3] the following is noted: Ebola virus entry assay, green channel fluorescence.
For assay [4] the following is noted: Ebola virus entry assay, reporter ratio channel; AC50: Channel type: primary unless noted; outcome: Channel type: primary unless noted.
Assay [5] deals with T1, Hexokinase-4 (Homo sapiens) + Glucokinase regulatory protein (Homo sapiens) (UniProt P35557+Q14397). In words: qHTS assay for inhibitors of recombinant human GCK-GKRP interaction: ADP-Glo assay (AID 743206; active means well fitted curve in the direction sought with a large enough effect;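 further: plate controls were DMSO plus enzyme for no effect and no enzyme for full effect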). The conditions noted are these: ADP-Glo luminescence, 60 min, 0% = vehicle-only wells with enzyme present; series mostly up to 76.9 µM. An outline of the steps:
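Pin-transferred compounds meet a 15 nM GST-GCK/15 nM FLAG-GKRP/2 uM S6P mix (dispense concentrations). ATP is then added to 0.4 mM final with 5 mM glucose, and the reaction runs 60 min at room temperature. ADP is quantified luminescently.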
On the technique in general: Quantitative high-throughput screening tests each substance at several concentrations.

The target in assay [6] is T1, Hexokinase-4 (Homo sapiens) + Glucokinase regulatory protein (Homo sapiens). In words: qHTS assay for inhibitors of recombinant human GCK-GKRP interaction: HTRF assay (AID 743207; active means well fitted curve in the direction sought with a large enough effect;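 further: 0% = DMSO with GCK present and -100% = DMSO wells lacking GCK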). The following applies: recombinant GCK-GKRP HTRF binding, 60 min; series mostly up to 57.5 µM. An outline of the steps: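 GST-GCK and FLAG-GKRP (5 nM each) were combined with 2 uM S6P in pH 7.1 Hepes/MgCl2/KCl/DTT buffer, then compound and anti-FLAG XL665/anti-GST K antibodies were added. After 60 min at room temperature, HTRF 665/615 nm emission was read.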

A short description of assay [7]: qHTS profiling of the MIPE4 collection as inhibitors of Plasmodium falciparum (DD2) proliferation (AID 743345). The conditions noted are these: P. falciparum Dd2 in erythrocytes, SYBR Green DNA, 72 h; at 28.5 µM (top of the series) unless noted. In short, it runs like this: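 Parasite DNA was quantified by SYBR Green I fluorescence (ex 485, em 535 nm) after overnight lysis in saponin/Triton buffer at room temperature. Cultures at 0.3% parasitemia and 2.5% hematocrit were first exposed to compound for 72 h at 37 C; signals were normalised to artemisinin (0.29 uM) and vehicle wells.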
Wherever efficacy is given: 0% is about no effect.

T1 sequence (P35557 whole entry, looked up): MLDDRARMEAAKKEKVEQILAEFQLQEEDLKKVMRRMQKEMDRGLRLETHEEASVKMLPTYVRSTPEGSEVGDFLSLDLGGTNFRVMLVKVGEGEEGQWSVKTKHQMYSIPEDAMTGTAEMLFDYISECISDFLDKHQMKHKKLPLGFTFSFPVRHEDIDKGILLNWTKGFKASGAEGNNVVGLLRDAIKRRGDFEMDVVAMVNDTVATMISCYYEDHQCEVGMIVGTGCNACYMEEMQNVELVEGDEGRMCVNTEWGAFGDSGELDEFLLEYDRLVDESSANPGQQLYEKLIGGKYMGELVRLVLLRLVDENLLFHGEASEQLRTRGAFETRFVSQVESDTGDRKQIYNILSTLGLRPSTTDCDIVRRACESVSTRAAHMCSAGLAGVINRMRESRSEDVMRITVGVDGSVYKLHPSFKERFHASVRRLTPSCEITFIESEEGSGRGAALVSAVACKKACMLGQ
T1 sequence (Q14397 whole entry, looked up): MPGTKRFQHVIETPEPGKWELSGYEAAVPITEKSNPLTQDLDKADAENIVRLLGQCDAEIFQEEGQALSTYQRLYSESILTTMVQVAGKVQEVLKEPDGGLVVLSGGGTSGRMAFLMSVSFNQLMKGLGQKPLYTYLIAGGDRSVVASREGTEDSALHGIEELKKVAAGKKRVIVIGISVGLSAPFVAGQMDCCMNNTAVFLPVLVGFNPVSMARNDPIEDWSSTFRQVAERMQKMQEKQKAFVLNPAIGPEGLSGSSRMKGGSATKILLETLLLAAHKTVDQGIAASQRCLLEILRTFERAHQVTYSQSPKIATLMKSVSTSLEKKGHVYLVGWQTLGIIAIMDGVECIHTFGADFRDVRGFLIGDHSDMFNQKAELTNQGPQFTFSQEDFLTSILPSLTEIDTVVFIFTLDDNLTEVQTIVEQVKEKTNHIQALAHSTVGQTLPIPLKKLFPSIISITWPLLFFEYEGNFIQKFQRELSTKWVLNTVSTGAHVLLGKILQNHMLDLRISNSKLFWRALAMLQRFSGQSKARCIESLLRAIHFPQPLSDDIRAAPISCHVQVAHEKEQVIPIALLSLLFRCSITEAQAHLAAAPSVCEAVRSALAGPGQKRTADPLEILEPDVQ

Consider `C[C@]12C=CC(=O)C=C1CC[C@@H]1[C@@H]2C(=O)C[C@@]2(C)[C@H]1CC[C@]2(O)C(=O)CO`, for which the efficacy in assay [1] was -19.9% (inactive). Also, the molecule was classed as inactive in assay [2], in assay [3] and in assay [4].
In the case of `COc1ccc(C2C(=O)c3ccccc3C2=O)cc1`, the efficacy in assay [1] was -26.8% (inactive). Also, the call in assay [2], in assay [3] and in assay [4] was inactive.
For the molecule `CCN[C@H]1CN(CCCOC)S(=O)(=O)c2sc(S(N)(=O)=O)cc21`, the efficacy in assay [1] was 16.3% (inactive). The outcome in assay [2], in assay [3] and in assay [4] was inactive.
On to `COC(=O)c1ccc(NC(C)=O)cc1OC`, for which the efficacy in assay [1] is 15.6% (inactive). The molecule was classed as inactive in assay [2], in assay [3] and in assay [4].
Consider `COc1cc(OC)nc(O[C@H](C(=O)O)C(OC)(c2ccccc2)c2ccccc2)n1`, for which the efficacy in assay [1] was 36.2% (inactive). In addition, the call in assay [2], in assay [3] and in assay [4] was inactive.
Regarding `CC(=O)Nc1ccc(OC(=O)c2ccccc2OC(C)=O)cc1`, the efficacy in assay [1] was -28.5% (inactive). Further, the result in assay [2], in assay [3] and in assay [4] was inactive.
For the molecule `CC(O)C(=O)O` (stereo not drawn), the efficacy in assay [1] was 12.5% (inactive). Besides, the molecule was called inactive in assay [2], in assay [3] and in assay [4].
For `CC(=O)[C@H]1CC[C@H]2[C@@H]3C[C@H](C)C4=CC(=O)CC[C@]4(C)[C@H]3[C@@H](O)C[C@]12C`, in assay [1], the efficacy was -17.9% (inactive). Further, the result in assay [2], in assay [3] and in assay [4] was inactive.
As to `CC(C)C(=O)Nc1cccc(C(F)(F)F)c1`, the efficacy in assay [1] was 16.7% (inactive). Moreover, the molecule was called inactive in assay [2], in assay [3] and in assay [4].
For `CC1(C)Oc2ccc(C#N)cc2[C@@H](N2CCCC2=O)[C@@H]1O`, the efficacy in assay [1] is -10.5% (inactive). Further, the result in assay [2], in assay [3] and in assay [4] was inactive.
In the case of `CCN1CCC[C@H]1CNC(=O)c1c(O)c(Cl)cc(Cl)c1OC`, the efficacy in assay [1] was -17.7% (inactive). Moreover, the molecule was classed as inactive in assay [2], in assay [3] and in assay [4].
For the molecule `C[C@@H]1CC2=CC(=O)CC[C@@H]2[C@H]2CC[C@@]3(C)[C@@H](CC[C@]3(C)O)[C@@H]21`, the efficacy in assay [1] is 24.6% (inactive). Further, the call in assay [2], in assay [3] and in assay [4] was inactive.
For the molecule `CC(C(=O)O)c1ccc2c(c1)CC(=O)c1ccccc1S2` (stereo not drawn), the efficacy in assay [1] was 23.3% (inactive). The outcome in assay [2], in assay [3] and in assay [4] was inactive.
With `Nc1nc(N)c(-c2ccccc2)s1`, the efficacy in assay [1] was 13% (inactive). The result in assay [2], in assay [3] and in assay [4] was inactive.
Consider `O=C(OCC1(COC(=O)c2cccnc2)CCCC(COC(=O)c2cccnc2)(COC(=O)c2cccnc2)C1O)c1cccnc1`, for which the efficacy in assay [1] is -19.2% (inactive). For the same molecule, the molecule was called inactive in assay [2], in assay [3] and in assay [4].
In the case of `CC[N+](CC)(CCNC(=O)C(=O)NCC[N+](CC)(CC)Cc1ccccc1Cl)Cc1ccccc1Cl`, the efficacy in assay [1] is -9.71% (inactive). For the same molecule, the molecule was classed as inactive in assay [2], in assay [3] and in assay [4].
Turning to `CC(=O)N[C@@H](CCC(=O)O)C(=O)O`, in assay [1], the efficacy was -13.7% (inactive). Moreover, the outcome in assay [2], in assay [3] and in assay [4] was inactive.
Turning to `CC1(C)S[C@@H]2[C@H](NC(=O)C(c3ccccc3)S(=O)(=O)O)C(=O)N2[C@H]1C(=O)O` (stereo partly drawn), the efficacy in assay [1] is 24.6% (inactive). The outcome in assay [2], in assay [3] and in assay [4] was inactive.
Regarding `Cc1cccc(C)c1NC(=O)CN(CC(=O)O)CC(=O)O`, the efficacy in assay [1] is -22.8% (inactive). In addition, the outcome in assay [2], in assay [3] and in assay [4] was inactive.
As for `CC(=O)c1ccc(S(=O)(=O)NC(=O)NC2CCCCC2)cc1`, in assay [1], the efficacy was -18.3% (inactive). The result in assay [2], in assay [3] and in assay [4] was inactive.
On to `COc1ccc2cccc(CCNC(C)=O)c2c1`, for which the efficacy in assay [1] is -16.7% (inactive). In addition, the call in assay [2], in assay [3] and in assay [4] was inactive.
Consider `CC(=O)c1ccc(OCC(=O)N2CCCCC2)cc1`, for which, in assay [1], the efficacy is -14.3% (inactive). Besides, the call in assay [2], in assay [3] and in assay [4] was inactive.
In the case of `CCOC(=O)/C=C(C)/C=C/C=C(C)/C=C/c1c(C)cc(OC)c(C)c1C`, the efficacy in assay [1] was 27.5% (inactive). Further, the molecule was classed as inactive in assay [2], in assay [3] and in assay [4].
For `C[C@]12CC[C@H]3[C@@H](CCC4=CC(=O)CC[C@@H]43)[C@@H]1CC[C@@H]2OC(=O)CCc1ccco1`, in assay [1], the efficacy was -14.7% (inactive). For the same molecule, the outcome in assay [2], in assay [3] and in assay [4] was inactive.
Consider `COc1ccc(C(=O)N2CCN(CC(=O)N3CCOCC3)CC2)cc1`, for which the efficacy in assay [1] was -11.2% (inactive). Also, the molecule was classed as inactive in assay [2], in assay [3] and in assay [4].
For the molecule `CC(=O)Nc1ccc(OCC(O)CNC(C)C)cc1` (stereo not drawn), in assay [1], the efficacy was -28.6% (inactive). Moreover, the outcome in assay [2], in assay [3] and in assay [4] was inactive.
Regarding `O=c1cc[nH]c(=O)[nH]1`, the efficacy in assay [1] was 11.9% (inactive). In addition, the outcome in assay [2], in assay [3] and in assay [4] was inactive.
Regarding `CN1C[C@@H]2C[C@H]1CN2c1cc2c(cc1F)c(=O)c(C(=O)O)cn2C1CC1`, in assay [1], the efficacy was 18.4% (inactive). The call in assay [2], in assay [3] and in assay [4] was inactive.
On to `CC(=O)NO`, for which the efficacy in assay [1] was -14.2% (inactive). In addition, the call in assay [2], in assay [3] and in assay [4] was inactive.
For `Cc1cccc(C(=O)O)c1O`, the efficacy in assay [1] was 15.1% (inactive). The outcome in assay [2], in assay [3] and in assay [4] was inactive.
Take `O=C(O)Cc1ccc(-c2ccccc2)cc1`: the efficacy in assay [1] was 14.2% (inactive). The result in assay [2], in assay [3] and in assay [4] was inactive.
As for `Oc1ccc(OCc2ccccc2)cc1`, the efficacy in assay [1] was 14.9% (inactive). Further, the result in assay [2], in assay [3] and in assay [4] was inactive.
In the case of `COC(=O)/C=C\C(=O)OC`, in assay [1], the efficacy is 24.5% (inactive). Also, the outcome in assay [2], in assay [3] and in assay [4] was inactive.
In the case of `CCCCCCCC/C=C/C(=O)O`, the efficacy in assay [1] was 20.4% (inactive). The call in assay [2], in assay [3] and in assay [4] was inactive.
In the case of `CCCCCCCC(=O)OCC(COC(=O)CCCCCCC)OC(=O)CCCCCCC`, in assay [1], the efficacy was 8.07% (inactive). Besides, the molecule was called inactive in assay [2], in assay [3] and in assay [4].
For the molecule `NC(=S)N/N=C/c1cccnc1`, the efficacy in assay [1] was 12.5% (inactive). In addition, the molecule was classed as inactive in assay [2], in assay [3] and in assay [4].
Take `Nc1ncnc2c1ncn2[C@@H]1O[C@H](COP(=O)(O)O)[C@@H](O)[C@H]1O`: in assay [1], the efficacy was 14.6% (inactive). Also, the result in assay [2], in assay [3] and in assay [4] was inactive.
Turning to `CC(C)(C)CC(C)(C)c1ccc(O)c(-n2nc3ccccc3n2)c1`, in assay [1], the efficacy is 9.19% (inactive). Further, the molecule was called inactive in assay [2], in assay [3] and in assay [4].
`COc1cc(C)nc(-n2nc(C)cc2OC)n1`: the efficacy in assay [1] was -14.1% (inactive). In addition, the result in assay [2], in assay [3] and in assay [4] was inactive.
As for `O=C1[C@@H]2[C@H]3CC[C@H](C3)[C@@H]2C(=O)N1CCCCN1CCN(c2ncccn2)CC1`, the efficacy in assay [1] was -13.3% (inactive). For the same molecule, the outcome in assay [2], in assay [3] and in assay [4] was inactive.
Turning to `Cc1ccc(O)c2ncccc12`, the efficacy in assay [1] was 17.9% (inactive). Besides, the molecule was classed as inactive in assay [2], in assay [3] and in assay [4].
Take `O=C(O)Cc1cccc(-c2cc(CCCCCCc3ccc(O[C@H]4O[C@H](CO)[C@@H](O)[C@H](O)[C@@H]4O)c(-c4cccc(CC(=O)O)c4)c3)ccc2O[C@H]2O[C@H](CO)[C@@H](O)[C@H](O)[C@@H]2O)c1`: the efficacy in assay [1] was -7.69% (inactive). In addition, the call in assay [2], in assay [3] and in assay [4] was inactive.
For the molecule `O=C1CC2(CCCC2)CC(=O)N1`, in assay [1], the efficacy is -26.6% (inactive). In addition, the call in assay [2], in assay [3] and in assay [4] was inactive.
In the case of `CC(C)(C(=O)c1cccnc1)c1cccnc1`, in assay [1], the efficacy was 15.8% (inactive). Further, the result in assay [2], in assay [3] and in assay [4] was inactive.
For `O=C(OCCN1CCOCC1)c1cccnc1Nc1cccc(C(F)(F)F)c1`, the efficacy in assay [1] was -15.5% (inactive). For the same molecule, the molecule was called inactive in assay [2], in assay [3] and in assay [4].
As for `CN[C@@H]1[C@@H](O)[C@@H](O[C@@H]2[C@H](O)[C@H](O[C@H]3OC(CN)=CC[C@H]3N)[C@@H](N)C[C@H]2N)OCC1(C)O` (stereo partly drawn), the efficacy in assay [1] is -7.04% (inactive). In addition, the molecule was classed as inactive in assay [2], in assay [3] and in assay [4].
For `O=C(NCCO[N+](=O)[O-])c1cccnc1`, the efficacy in assay [1] is -12.5% (inactive). For the same molecule, the molecule was called inactive in assay [2], in assay [3] and in assay [4].
For `Cc1cccc(C)c1NC(=O)CN1CCCCCC1`, the efficacy in assay [1] was -23% (inactive). Also, the result in assay [2], in assay [3] and in assay [4] was inactive.
`O=C(CCCN1CCC2(CC1)C(=O)NCN2c1ccccc1)c1ccc(F)cc1`: the outcome in assay [5] and in assay [6] was inactive.
Take `CC(C)c1cccc(C(C)C)c1O`: the outcome in assay [5] and in assay [6] was inactive. For the same molecule, in assay [7], the parasite growth remaining, % of DMSO control (lower = more inhibition) is 102%.
Regarding `O=c1[nH]cnc2[nH]ncc12`, the parasite growth remaining, % of DMSO control (lower = more inhibition) in assay [7] amounted to 91.2%.
